These results are taken from PubChem BioAssay.

The structures appear in SMILES notation. Calls of active or inactive are those of the source.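 Rule for the calls: active = growth inhibition above 50% at the single 2 µM test dose, taken to imply half-maximal potency below 2 µM; inactive = the rest.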

The assay is described as follows: antimalarial activity against Dd2 strain (AID 2302).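 Note: 0% = DMSO untreated growth and 100% = chloroquine plus artemisinin killed control.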 The note with it: P. falciparum Dd2 in RBCs, LDH growth readout, 72 h; at 2 µM; stronger effect = higher value.
As to `CC(C)CCN=C(N)c1ccc(OCCCCCOc2ccc(C(N)=NCCC(C)C)cc2)cc1`, the growth inhibition is 94% (active).

On to `COc1ccc2nccc([C@@H](O)CN3CCC(NCc4cn5cc(F)ccc5n4)CC3)c2c1`, for which the growth inhibition is 5% (inactive).

Take `CS(=O)(=O)c1ccc(CCNCc2ccc(-c3ccc(CN(C(=O)C4CC(=O)c5ccccc54)C4CCN(Cc5ccccc5)CC4)cc3)nc2)cc1` (stereo unspecified): the growth inhibition is 49% (inactive).

Turning to `Cc1[nH]c(C)c(-c2ccc(C(=O)c3ccc(Cl)cc3)cc2)c(=O)c1Br`, the growth inhibition was 95% (active).

On to `CCCNCc1ccc(-c2ccc(CN(CCOC)C(=O)c3ccccc3)cc2)nc1`, for which the growth inhibition was 25% (inactive).

Take `CC(C)C(NC(=O)Cc1cccc2ccccc12)C(=O)Nc1cccc(C#N)c1` (stereo unspecified): the growth inhibition was 91% (active).

Consider `COc1ccccc1CCNc1nc(C)cc(N[C@@H](CC(C)C)C(=O)Nc2ccccc2)n1`, for which the growth inhibition is 76% (active).

As to `CCC1(CC)CN(c2ccccc2)c2ccc(O)cc2S(=O)(=O)C1CC(C)C` (stereo unspecified), the growth inhibition is 89% (active).

Regarding `O=C(Nc1cc(C(F)(F)F)ccc1Cl)c1ccc(Cn2cc(Br)cn2)cc1`, the growth inhibition was 67% (active).

Regarding `COc1cccc(NC(=O)Nc2ccc(-c3oc(C(=O)NCC(c4ccccc4)N(C)C)cc3-c3ccncc3)cc2)c1` (stereo unspecified), the growth inhibition is 99% (active).

As to `CC(Cc1ccc(NC(=O)c2ccc(CNCc3ccccc3)cc2)cc1)N(CCc1cccc(Cl)c1)C(=O)OC(C)(C)C` (stereo unspecified), the growth inhibition was 2% (inactive).

`NC(=NCCc1ccc(Cl)c(Cl)c1)c1ccc2ccccc2c1`: the growth inhibition is 29% (inactive).

As for `O=C(NC1CCCc2ccccc21)C1CCCN(C(=O)c2ccc(O)c(-c3ccc(Cl)c(Cl)c3)c2)C1` (stereo unspecified), the growth inhibition is 54% (active).

Take `CC(C)CNC(=O)c1cncc(-c2ccc(CNCCCc3ccccc3)cc2)c1`: the growth inhibition is 73% (active).

For `O=C(/C=C/c1ccc(Cl)c(Cl)c1)NCCCCCN1CCC(NC(=S)Nc2ccc(F)cc2F)CC1`, the growth inhibition was 18% (inactive).

As to `CN(C)C(C)(C)CN(Cc1ccc(-c2ccc(C(F)(F)F)cc2)cc1)C(=O)Cn1c(CCc2cccc(F)c2F)nc(=O)c2ccccc21`, the growth inhibition is 67% (active).

Turning to `CCc1cccc2c(C#N)cn(CC(=O)Nc3ccc(OC)cc3)c12`, the growth inhibition is 76% (active).

For `COc1ccc2c(CCNc3nc(SC)ncc3C(=O)NCCc3ccc(F)cc3)c[nH]c2c1`, the growth inhibition is 49% (inactive).

For the molecule `COc1ccc(C(=O)[C@H]2C[C@@H]2CN(C)CCC(O)c2ccc(Cl)c(Cl)c2)cc1` (stereo partly specified), the growth inhibition was 86% (active).

As for `Cc1nc(N)nc(N)c1-c1ccc(Br)cc1`, the growth inhibition is 1% (inactive).

As to `COc1cc(Cc2cnc(N)nc2N)ccc1OCC(=O)Nc1ccc(C)cc1`, the growth inhibition is 18% (inactive).

In the case of `O=C(/C=C/c1ccc(C(F)(F)F)cc1)NCCCCCN1CCN(C(=O)Nc2ccc(F)c(Cl)c2)CC1`, the growth inhibition was -6% (inactive).

For the molecule `O=C(NCc1cccc(OC(F)(F)F)c1)c1cnc2c(c1)nc(-c1cnc(-c3ccccc3)[nH]1)n2CCc1cnc[nH]1`, the growth inhibition was 47% (inactive).

Turning to `Cc1cccc2[nH]c(-c3ccc(-c4ccc(CN5CCN(CCN6CCOCC6)CC5)cc4)cc3)nc12`, the growth inhibition was 74% (active).

Consider `Cc1nc(NCCCn2ccnc2)cc(-c2cncc(-c3ccc(OC(F)(F)F)cc3)c2)n1`, for which the growth inhibition is 11% (inactive).

In the case of `Oc1ccc2[nH]cc(C3CCN(CCC(c4ccccc4)c4ccccc4)CC3)c2c1`, the growth inhibition is 42% (inactive).

Consider `COc1ccc2nccc(N3CCC(NCCNCc4ccc5c(n4)NC(=O)CS5)C3)c2n1` (stereo unspecified), for which the growth inhibition is 5% (inactive).

For the molecule `COc1cc(C)nc2ccc(NC(=O)c3ccc(C(=O)Nc4ccc5nc(C)cc(OC)c5c4)cc3)cc12`, the growth inhibition was 72% (active).

With `Cn1nc(-c2cccc(CN[C@@H]3CCc4ccc(O)cc43)c2)c2cnc(NC3CCCC3)nc21`, the growth inhibition is 76% (active).

In the case of `Oc1ccc(CCNc2nc(NCCCOc3ccccc3-c3cccnc3)nc(N3CCNCC3)n2)cc1`, the growth inhibition is 1% (inactive).

Consider `CC(C)N1CCN(C(CN2CCN(CCCOc3cccc4ccccc34)CC2)c2ccc(F)cc2)CC1` (stereo unspecified), for which the growth inhibition is 75% (active).

`O=C(Nc1cccc([N+](=O)[O-])c1)Nc1ccc(Cl)c(C(F)(F)F)c1`: the growth inhibition is 87% (active).

As to `NC1CCN(c2nc(NCCCc3ccc(O)cc3)nc(NCc3ccccc3-c3ccc(C(F)(F)F)cc3)n2)CC1`, the growth inhibition was 88% (active).

Regarding `CCc1ccc(-c2nc3cc(NC(=O)c4cc([N+](=O)[O-])cc([N+](=O)[O-])c4)ccc3o2)cc1`, the growth inhibition is 12% (inactive).

Turning to `FC(F)(F)c1ccc2nc(-c3ccc(-c4ccc(CNCc5cnn(-c6ccccc6)n5)cc4)cc3)[nH]c2c1`, the growth inhibition is 76% (active).

As for `Cc1ccc(C(=O)Nc2ccc(Nc3ccnc4cc(-c5ccccn5)ccc34)cc2O)cc1`, the growth inhibition was 100% (active).
